Structures are written as SMILES. Where a name gives a salt, the structure may show the parent alone.

The subject of this assay is thyroid hormone receptor (endogenous TRα and TRβ). Details: species or system GH3-TRE-Luc (rat pituitary); GH3-TRE-Luc luciferase reporter, antagonist mode against 1 nM T3, loss of signal, qHTS. The following applies: read-out: Average AC50 (uM) GH3-TRE-Antag, antagonist mode, 1 nM T3, no GH3 cytotoxicity hit, Average AC50 (uM) GH3-TRE-Antag, 24 h.
As for `CCCCCCCCCCCCOS(=O)(=O)O` [Sodium dodecyl sulfate], the AC50 (commonly the concentration at which the activity in the assay is half-maximal) was more than 50 µM.

Take `CCCCCCn1cc[n+](C)c1` [1-Hexyl-3-methylimidazolium bromide]: the AC50 came out at 47.7 µM.

Consider `Nc1c2c(nc3ccccc13)CCCC2` [1,2,3,4-Tetrahydro-9-acridinamine hydrochloride], for which the AC50 is 92.1 µM.

Take `CC(C)c1c(C(=O)Nc2ccccc2)c(-c2ccccc2)c(-c2ccc(F)cc2)n1CC[C@@H](O)C[C@@H](O)CC(=O)O` [Atorvastatin]: the AC50 was found to be 0.321 µM.

These data come from article PMC6792352, “Limited Chemical Structural Diversity Found to Modulate Thyroid Hormone Receptor in the Tox21 Chemical Library” (Environmental Health Perspectives, 2019).
